# Screening data as filed in PubChem.
# CCHF vOTU inh-1: CCHFV vOTU protease inhibitors, primary screen, biochemical, Pep-AMC substrate, fluorescence | inhibition, % at 11.5 µM | 370,000 compounds, 0.55% hits | AID 651958, 2012; note: 0% = vehicle wells with enzyme and 100% = no enzyme wells
# RecA intein inh: Mtb RecA intein splicing inhibitors, primary screen, biochemical, fluorescence, HTS | inhibition, % (test concentration not listed) | cell-free RecA intein splicing | 290,000 compounds, 0.75% hits | Protein RecA (Mycobacterium tuberculosis (strain ATCC 25618 / H37Rv)), P9WHJ3; in the data active = inhibition above about 30%;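 note: 0% = vehicle wells and 100% = reference inhibitor control wells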
# Target sequence (P9WHJ3 whole entry, looked up): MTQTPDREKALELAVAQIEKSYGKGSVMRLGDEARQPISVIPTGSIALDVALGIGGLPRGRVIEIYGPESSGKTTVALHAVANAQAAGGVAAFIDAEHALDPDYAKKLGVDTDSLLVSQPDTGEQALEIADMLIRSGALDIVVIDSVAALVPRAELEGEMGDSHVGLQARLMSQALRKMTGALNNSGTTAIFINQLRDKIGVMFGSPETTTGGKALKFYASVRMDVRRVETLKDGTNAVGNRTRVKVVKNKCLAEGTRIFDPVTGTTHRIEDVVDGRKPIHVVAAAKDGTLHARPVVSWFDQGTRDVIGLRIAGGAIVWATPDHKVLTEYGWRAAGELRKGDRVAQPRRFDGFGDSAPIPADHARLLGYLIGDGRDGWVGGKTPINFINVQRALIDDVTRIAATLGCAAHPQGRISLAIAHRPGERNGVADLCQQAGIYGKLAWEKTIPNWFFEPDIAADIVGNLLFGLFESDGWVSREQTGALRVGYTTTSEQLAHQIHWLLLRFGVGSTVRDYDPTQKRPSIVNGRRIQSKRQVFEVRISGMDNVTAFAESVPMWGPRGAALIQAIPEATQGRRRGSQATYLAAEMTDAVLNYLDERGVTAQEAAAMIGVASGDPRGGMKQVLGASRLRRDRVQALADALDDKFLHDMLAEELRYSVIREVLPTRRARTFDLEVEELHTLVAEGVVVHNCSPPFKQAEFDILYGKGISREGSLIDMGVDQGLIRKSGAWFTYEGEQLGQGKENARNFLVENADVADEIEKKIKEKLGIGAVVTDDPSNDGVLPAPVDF
# Mtb bLac sens: beta-lactam sensitization of Mtb H37Rv, H37Rv | 330,000 compounds, 0.27% hits | M. tuberculosis H37Rv growth with meropenem, percent inhibition | inhibition, % at 25 µM | AID 434955, 2010; call rule not given here;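 note: growth measured after seven days incubation then overnight dye step; 0% = bacteria only wells and 100% = bacteria with antibiotic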
# BJeLR viability: MLPCN primary cell-based screen for lethality selective to Ras in HRASV12 cells. BJeLR (HRASV12) viability, CellTiter-Glo ATP luminescence, 48 h. 300,000 compounds, 0.17% hits. inhibition, % (concentration not given with the values); in the data active = inhibition above about 50%
# BioA inh: M. tuberculosis BioA enzyme inhibitors, primary screen, biochemical, plate reader, single point, HTS. 7,8-diaminopelargonic acid synthase BioA (Mycobacterium tuberculosis). inhibition, % at 9.99 µM. purified M. tuberculosis BioA enzyme. 360,000 compounds, 0.096% hits; in the data active = inhibition above about 40%
# Yp Topo-I inh: Yersinia pestis topoisomerase I inhibitors, primary screen, biochemical, cleavage product accumulation, plate reader, single point | 360,000 compounds, 0.064% hits | AID 504884, 2011 | activity, % at 10 µM | Y. pestis Topo-I cleavage product accumulation; in the data active = activity above about 50%, passing the limit was not always enough
# CCHF vOTU inh-2: CCHFV vOTU protease inhibitors, confirmation, biochemical, Pep-AMC substrate, fluorescence. 1,900 compounds, 17% hits. shares compounds with CCHF vOTU inh-1. inhibition, % at 11.5 µM. Recombinant CCHFV vOTU
# * hit, by the source's call; i = inactive; ? = inconclusive; . = not tested or not shown. A selection: hits, their analogues and other compounds. The true share with any hit is near 1.1%. Cut-off read from the data, not from the text of the source, unless noted: active = inhibition above about 30%; inactive = the rest.
SMILES,CCHF vOTU inh-1,RecA intein inh,Mtb bLac sens,BJeLR viability,BioA inh,Yp Topo-I inh,CCHF vOTU inh-2
COC(=O)C1=C(C(=O)OC)SC2(S1)C(C(=O)OC)=C(C(=O)OC)SC1=C2c2cc(C)cc(C)c2NC1(C)C,16.6,-2.2,13.7,8.9,-0.6,5.6,.
Cc1ccc([C@H]2C(C(=O)O)=CC[C@@H](c3ccc(C)cc3)N2S(=O)(=O)c2ccccc2C)cc1,35.3*,.,5.2,.,7.2,33.3,-6.0
CC1(C)OC(c2ccccc2)=C/C(=C/C=C2C(=O)NC(=O)NC2=O)O1,30.3*,-2.8,11.2,-3.1,.,8.8,-1.1
Cc1cccc(Cc2c(C)nc3nc(SCC(=O)NCc4ccco4)nn3c2C)c1,1.5,7.8,?,-9.5,38.5,23.7,.
O=C(NCc1ccccc1)c1nc2c(nnn2Cc2cccc(Cl)c2)c(=O)[nH]1,44.6*,6.5,-8.0,3.4,10.0,-1.4,7.4
O=C(C[C@@H]1CC[C@@H](NC(=O)Nc2ccc(C(F)(F)F)cc2)[C@H](CO)O1)NCc1cc(F)cc(F)c1,.,.,.,.,-2.0,.,.
COCCCNc1c2c3c(cccc3[nH]c1=O)C(=O)c1ccccc1-2,32.4*,.,-1.0,.,i,5.2,0.9
CO[C@@H]1CC[C@H]2CCOc3c(C#N)cccc3C(=O)N(C)C[C@@H](c3ccccc3)CC(=O)N(C)C[C@@H]1O2,.,.,.,.,5.8,.,.
O=C(CCCCCN1C(=O)C2C3C=CC(C3)C2C1=O)Nc1ccc2ncccc2c1 (stereo unspecified),68.5*,.,.,.,.,.,18.4
COc1ccccc1/C=N/NC(=O)c1ccc(=O)n(C)c1,31.4*,-3.6,1.8,-13.6,.,-4.6,-4.5
COc1ccc(N2C(=O)CSC23C(=O)N2CCCc4cccc3c42)cc1 (stereo unspecified),5.1,1.4,7.1,-1.0,-0.6,-6.0,.
COc1ccc(C=C2C(=O)c3ccccc3C2=O)cc1O,1.8,24.9,-1.3,-6.1,2.1,-19.0,.
Cn1c(N)c(C(=O)COC(=O)c2ccc([N+](=O)[O-])o2)c(=O)n(C)c1=O,43.8*,-4.4,99.4,-13.2,-1.7,1.9,-5.4
COc1ccc(OC)c(S(=O)(=O)N2CCC3(CC2)OCCN3S(=O)(=O)c2ccccc2)c1,34.1*,0.1,-1.8,3.9,1.4,-2.4,-9.9
CC(C)=CCC[C@H](C)CC1Cc2[nH]c(=S)[nH]c(=O)c2C(c2ccc(Cl)cc2)O1 (stereo partly specified),30.1*,.,.,.,.,.,-7.8
O=C1c2ccccc2[C@@H]2C[C@@H](O)[C@H](Nc3cccc4ccccc34)CCN12,54.3*,.,.,.,-0.8,-2.8,-20.6
CCc1cccc(OCC(=O)Nc2ccc(C(=O)O)cc2NC(=O)COc2cccc(CC)c2)c1,33.5*,5.2,-2.1,-13.5,3.2,32.1,5.1
Cc1ccc(F)c(S(=O)(=O)NC(=O)C2(C)CCN2C(=O)C2(c3ccc(Cl)cc3)CC2)c1 (stereo unspecified),30.3*,.,.,.,-0.5,4.6,-9.3
O=C1NC[C@H](Cc2ccccc2)N(C[C@H]2CCCN2C[C@H](Cc2ccccc2)N2C[C@H](Cc3ccccc3)N(CC3CCCCC3)C(=O)C2=O)C1=O,19.7,.,.,.,1.9,27.3,.
CC1CCc2cc(F)cc3c(=O)c(C(=O)O)cn1c23 (stereo unspecified),31.7*,2.2,31.9,1.5,0.2,-2.0,-9.0
COc1ccccc1-c1cc(C(F)(F)F)nc(S(=O)(=O)CCCC(=O)NC(C)C)n1,-7.1,22.0,44.4,-3.9,-1.1,-0.6,.
CC(=O)c1ccc(NC(=O)C2=CC(c3ccco3)=NS(=O)(=O)N2C)cc1,33.1*,-2.1,-0.1,1.7,32.5,-9.9,-1.2
CO[C@H]1CN(C)C(=O)c2ccc(NC(C)=O)cc2OC[C@H](C)N(C(=O)c2ccncc2)C[C@H]1C,.,.,.,.,-1.8,.,.
CC(=O)Nc1ccc(NC(=O)C/C(C)=N/NC(=O)C(=O)N2CCCC2)cc1,-11.1,25.3,-7.7,7.7,.,-0.4,.
O=C(Nc1ccc2c(c1)[C@@H]1C[C@@H](CC(=O)N3CCc4ccccc4C3)O[C@@H](CO)[C@@H]1O2)C1CCC1,.,.,.,.,1.7,.,.
SMILES,CCHF vOTU inh-1,RecA intein inh,Mtb bLac sens,BJeLR viability,BioA inh,Yp Topo-I inh,CCHF vOTU inh-2
CC1(C(=O)NCc2cccc3ccccc23)CCN1Cc1ccc(OC(F)(F)F)cc1 (stereo unspecified),33.7*,.,.,.,-0.8,17.1,17.0
COc1ccc(N)c2c1C(=O)c1ccccc1C2=O,-8.1,12.0,-7.7,17.3,-1.4,-4.4,.
O=C1C(Cl)=C(N2CCN(Cc3ccccc3)CC2)C(=O)N1c1ccccc1,4.7,7.7,30.9,4.2,-0.9,-8.9,.
O=C(Nc1sc2c(c1C(=O)O)CCCC2)c1ccc(F)cc1,6.3,1.2,15.5,-0.8,1.3,-20.4,.
COc1cc(C(=O)O[C@H]2CC(C)=CC[C@@]3(C)CC[C@@](O)(C(C)C)[C@H]23)ccc1O,38.0*,11.2,1.9,2.9,1.3,27.2,5.4
O=C(O)CN1C(=O)/C(=C\c2ccccc2OCc2ccccc2)SC1=S,26.4,.,.,.,9.8,27.4,.
C[C@H]1CCCCO[C@H](CN(C)Cc2ccccc2)[C@@H](C)CN([C@@H](C)CO)C(=O)c2cc(NC(=O)Nc3ccccc3)ccc2O1,.,.,.,.,-1.0,.,.
Oc1c(N=Nc2nn[nH]n2)ccc2ccccc12,97.8*,.,.,.,.,.,83.8*
N#Cc1c(-c2ccccc2)nc(SCC(=O)N(c2ccccc2)c2ccccc2)[nH]c1=O,13.8,15.8,6.0,-2.2,12.5,22.6,.
CO[C@H]1CN(C)C(=O)c2ccc(NC(=O)C3CCOCC3)cc2OC[C@@H](C)N(CC2CC2)C[C@H]1C,.,.,.,.,-3.9,.,.
C[C@H]1CN([C@@H](C)CO)C(=O)c2cc(C3=CCCCC3)cnc2O[C@H]1CN(C)C(=O)c1ccncc1,.,.,.,.,17.0,.,.
C[C@@H]1CN([C@@H](C)CO)C(=O)c2cc(NC(=O)Nc3cccc4ccccc34)ccc2O[C@@H](C)CCCCO[C@H]1CN(C)CC1CCCCC1,.,.,.,.,-4.4,.,.
CCCc1cc(=O)n2[nH]c(-c3ccccc3)cc2n1,-4.9,-0.8,1.9,-4.0,0.3,-7.7,.
O=C(C[C@H]1CC[C@H]2[C@@H](COC[C@@H](O)CN2Cc2ccccc2)O1)N1CCOCC1,.,.,.,.,-0.8,.,.
